PubChem BioAssay AID1159580 (chemical genetic matrix, 2015)
Where “and” joins values, the source holds several entries; their conditions need not be identical. Equal values may be shown once. About 2,000 (36%) of roughly 5,500 compounds were called active. Another 18% or so got no clear call; they are omitted. Cut-off read from the data, not from the text of the source: active = normalized growth mostly below about 0.91 (no sharp cut-off); inconclusive = no clear call, values can overlap the other calls; inactive = mostly above about 0.92. The list shows a part of the results.

Experiment: chemical genetic growth profiling, strain panel (AID 1159580);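 note: tested at 20 µM; growth read once vehicle control cultures reached saturation at 30 °C; 1 = growth at the plate median or of vehicle wells; lower values mean less growth of the strain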
Conditions: S. cerevisiae deletion strains, growth OD

Measured: normalized growth

c1ccc([C@H]2CN3CCSC3=N2)cc1
inactive: locus YAL013W, strain DEP1, hits give low values 1.01 | locus YAL021C, strain ccr4, hits give low values 1.01 | locus YAL026C, strain drs2, hits give low values 1.01 | locus YAL030W, strain snc1, hits give low values 1.01 | locus YBL061C, strain skt5, hits give low values 1.01 | locus YBR009C, strain hhf1, hits give low values 1.01 | locus YBR021W, strain FUR4, hits give low values 0.956 | locus YBR023C, strain chs3, hits give low values 1.01 | locus YBR171W, strain sec66, hits give low values 1.02 | locus YBR229C, strain ROT2, hits give low values 1.01 | locus YBR231C, strain swc5, hits give low values 1 | locus YBR279W, strain paf1, hits give low values 1.02 | locus YCL011C, strain gbp2, hits give low values 1.01 | locus YCL016C, strain dcc1, hits give low values 1.01 | locus YCL029C, strain bik1, hits give low values 1.01 | locus YCL061C, strain MRC1, hits give low values 0.996 | locus YCL069W, strain vba3, hits give low values 1 | locus YCR088W, strain abp1, hits give low values 1 | locus YDL005C, strain med2, hits give low values 0.976 | locus YDL035C, strain GPR1, hits give low values 1.01 | locus YDL040C, strain nat1, hits give low values 1.01 | locus YDL074C, strain BRE1, hits give low values 1 | locus YDL101C, strain DUN1, hits give low values 1 | locus YDL134C, strain PPH21, hits give low values 1.01 | locus YDL185W, strain tfp1, hits give low values 1.02 | locus YDL192W, strain arf1, hits give low values 1 | locus YDR001C, strain nth1, hits give low values 0.995 | locus YDR069C, strain doa4, hits give low values 0.996 | locus YDR101C, strain arx1, hits give low values 1 | locus YDR137W, strain rgp1, hits give low values 1.04 | locus YDR150W, strain NUM1, hits give low values 1.01 | locus YDR159W, strain sac3, hits give low values 0.944 | locus YDR162C, strain NBP2, hits give low values 0.999 | locus YDR195W, strain ref2 1 | locus YDR297W, strain sur2, hits give low values 1.01 | locus YDR318W, strain mcm21, hits give low values 0.993 | locus YDR334W, strain swr1, hits give low values 0.984 | locus YDR335W, strain msn5, hits give low values 0.987 | locus YDR388W, hits give low values 1.01 | locus YDR392W, strain spt3, hits give low values 1.01 | locus YDR502C, strain sam2, hits give low values 0.993 | locus YEL003W, strain gim4, hits give low values 1.01 | locus YEL037C, strain rad23, hits give low values 1 | locus YEL061C, strain CIN8 (second series), hits give low values 0.996 | locus YEL061C, strain CIN8, hits give low values 1 | locus YER015W, strain faa2, hits give low values 1.01 | locus YER016W, strain bim1, hits give low values 1.01 | locus YER110C, hits give low values 1.02 | locus YER111C, strain swi4, hits give low values 1.01 | locus YER155C, strain BEM2 (second series), hits give low values 1.01 | locus YER155C, strain BEM2, hits give low values 0.999 | locus YER167W, strain BCK2, hits give low values 1.01 | locus YFR010W, strain ubp6, hits give low values 0.981 | locus YGL078C, strain dbp3, hits give low values 1 | locus YGL086W, strain mad1, hits give low values 1.01 | locus YGL167C, strain pmr1, hits give low values 1 | locus YGL173C, strain kem1, hits give low values 1.01 | locus YGL227W, strain vid30, hits give low values 1.02 | locus YGL240W, strain doc1, hits give low values 1 | locus YGL248W, strain PDE1, hits give low values 1 | locus YGL253W, strain hxk2, hits give low values 1.01 | locus YGR078C, strain PAC10, hits give low values 1 | locus YGR135W, strain pre9, hits give low values 0.988 | locus YGR229C, strain SMI1, hits give low values 0.994 | locus YGR252W, strain gcn5, hits give low values 1.02 | locus YHR013C, strain ard1, hits give low values 1.02 | locus YHR027C, strain rpn1, hits give low values 1.01 | locus YHR030C, strain SLT2, hits give low values 1.01 | locus YHR079C, strain IRE1 (second series), hits give low values 1 | locus YHR079C, strain IRE1, hits give low values 1.03 | locus YHR094C, strain hxt1, hits give low values 1 | locus YHR129C, strain ARP1, hits give low values 1.03 | locus YHR142W, strain chs7, hits give low values 1.05 | locus YHR200W, strain rpn10, hits give low values 1 | locus YIL066C, strain RNR3, hits give low values 1.02 | locus YIL073C, strain SPO22, hits give low values 1.05 | locus YIL125W, strain kgd1, hits give low values 1.01 | locus YIR030C, strain dcg1, hits give low values 1.01 | locus YJL092W, strain hpr5, hits give low values 1 | locus YJL095W, strain BCK1 (second series), hits give low values 1.01 | locus YJL095W, strain BCK1, hits give low values 1.01 and 1.05 | locus YJL115W, strain asf1, hits give low values 0.997 | locus YJL129C, strain trk1, hits give low values 1.02 | locus YJL134W, strain LCB3, hits give low values 1.01 | locus YJL154C, strain vps35, hits give low values 1.01 | locus YJL164C, strain tpk1, hits give low values 0.983 | locus YJL166W, strain qcr8, hits give low values 1.01 | locus YJL168C, strain set2, hits give low values 1.01 | locus YJL187C, strain SWE1 (second series), hits give low values 1.01 | locus YJL187C, strain SWE1, hits give low values 1 | locus YJR043C, strain POL32, hits give low values 1.02 | locus YJR066W, strain TOR1, hits give low values 0.976
